# In the supplement of paper PMC9135407:
# Several values for one entry are separate records, joined by “and”; a condition that tells them apart may be missing. Identical values can stand only once. Counter-ions that a name gives are not always drawn. Out of some 5,800 compounds screened, about 620 (11%) showed activity. This is one part of a sample in which actives are shown more often than they occur. Unmarked numbers belong to inactive results.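 How the source made its calls: active = score above a cut-off or among the top three wells of a plate; in these data no inactive exceeds 0.85.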
# Test system: primary human hepatic stellate cells (donor 1)
# Assay: scaled lipid accumulation score (0 = DMSO-like, 1 = nortriptyline-like); higher = stronger HSC inactivation (lipid re-accumulation), active = hit call of the paper
# Conditions: 48 h
# [1] = library stock concentration: 10 mM
# [2] = library stock concentration: 1 mM
# [3] = library stock concentration: 3.33 mM
# [4] = library stock concentration: 400 uM
# [5] = library stock concentration: 2 mM
structure (smiles),measurement,setting,value
Cc1nccnc1N1CCCCC1,scaled lipid accumulation score,[1],≤ 0
CCCCCC/C=C\CCCC(=O)CC(=O)N[C@H]1CCOC1=O [N-3-oxo-tetradec-7(Z)-enoyl-L-Homoserine lactone],scaled lipid accumulation score,[2],≤ 0
Cc1ccc(-c2c(-c3nn(C)c4ncnc(N5CC[C@H](N6CCCCC6)C5)c34)cnn2C)cc1,scaled lipid accumulation score,[3],≤ 0
same,scaled lipid accumulation score,[1],0.091
"CCCCCC(=O)CC[C@H]1[C@H](O)CC(=O)[C@@H]1CCCCCCC(=O)O [13,14-dihydro-15-keto Prostaglandin E1]",scaled lipid accumulation score,[2],≤ 0
Cc1cc(Nc2nc(N[C@@H](C)c3ccc(F)cc3)c(C#N)cc2F)n[nH]1,scaled lipid accumulation score,[4],≤ -0.005
same,scaled lipid accumulation score,[5],≤ -0.005
same,scaled lipid accumulation score,[3],≤ 0
same,scaled lipid accumulation score,[1],0.387 and 0.197
O=S(=O)(NO)c1ccccc1 [Piloty's Acid],scaled lipid accumulation score,[2],≤ 0
Cn1cnc2cc3c(Nc4cccc(Br)c4)ncnc3cc21,scaled lipid accumulation score,[3],0.044
CCCCCC=CCC=CCCCCCCCC(=O)OC(CO)CO [2-Linoleoyl Glycerol],scaled lipid accumulation score,[2],0.053
C[C@@H]1C[C@H]2O[C@@H]2/C=C\C=C\C(=O)Cc2c(Cl)c(O)cc(O)c2C(=O)O1 [Radicicol],scaled lipid accumulation score,[2],0.383
O=C(O)CCC/C=C\C[C@@H]1[C@@H](CCC(=O)CCc2ccccc2)[C@H](O)C[C@@H]1O [15-keto Latanoprost (free acid)],scaled lipid accumulation score,[2],≤ 0
CNCc1cn(C2CCN(CCC(C)CC(C)(C)C)CC2)nn1 (centres undefined),scaled lipid accumulation score,[1],1.05 (active)
CCCCC(CC)CN1CCC(n2cc(CNC)nn2)CC1 (centres undefined),scaled lipid accumulation score,[1],0.988 (active)
CCCCC(CC)CN1CN(CC(CC)CCCC)CC(C)(N)C1 (centres undefined) [Hexetidine],scaled lipid accumulation score,,≤ 0
same,scaled lipid accumulation score,[1],0.342
CCCCc1ccc(N=CNO)c(C)c1,scaled lipid accumulation score,[2],0.03
CC(O)(CC(=O)O)CC(=O)O,scaled lipid accumulation score,[1],0.023
CC1(C)[C@H]2CC[C@@]1(C)C(=O)C2 [1r-camphor],scaled lipid accumulation score,[1],≤ 0
O=C(O)[C@H](O)c1ccccc1 [R-(-)-Mandelic Acid],scaled lipid accumulation score,[2],0.02
CSC(=N)NCCC[C@H](N)C(=O)O [S-Methyl-L-thiocitrulline acetate],scaled lipid accumulation score,[1],≤ -0.02
O=C(Nc1ncc(SCCN2CCCC2)s1)[C@]1(c2ccc(S(=O)(=O)C3CC3)cc2)C[C@H]1C1CCCCC1,scaled lipid accumulation score,[1],0.143
O=C(Nc1ncc(SCCN2CCCC2)s1)[C@]1(c2ccc(S(=O)(=O)C3CC3)cc2)C[C@@H]1C1CCCCC1,scaled lipid accumulation score,[3],1.12 (active)
Cn1cccc1/C=C1\C(=O)NC(=O)c2ccccc21,scaled lipid accumulation score,[1],0.017
O=C(Nc1ccccc1)N[C@@H]1C[C@@H](C(=O)O)Nc2cc(Cl)cc(Cl)c21,scaled lipid accumulation score,[1],≤ 0
CC(N)(C(=O)O)c1ccc(C(=O)O)cc1 (centres undefined),scaled lipid accumulation score,[1],0.151
NC(=O)c1c(NC(=O)C2CC2)sc2c1CCCC2,scaled lipid accumulation score,library stock concentration: 80 uM,≤ -0.001
same,scaled lipid accumulation score,[4],≤ -0.001
same,scaled lipid accumulation score,[5],≤ -0.001
same,scaled lipid accumulation score,[1],0.118
"CCN(CC)C(=O)c1ccc(Nc2nc(OCC3CCCCC3)c3[nH]cnc3n2)cc1 [Cdk2 Inhibitor IV, NU6140]",scaled lipid accumulation score,[3],≤ 0
CC1OC2(CS1)CN1CCC2CC1 (centres undefined) [Cevimeline hydrochloride],scaled lipid accumulation score,[1],≤ 0
